Screening data: PubChem, The Scripps Research Institute Molecular Screening Center
TTR transcr act = increases transthyretin transcription | SH-SY5Y TTR promoter Gaussia luciferase, luminescence; 100% = recombinant luciferase protein wells | activation, % at 16.7 µM | 92,000 tested, 1.3% active | AID 1117267;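 active = activation above the mean of all tested compounds plus 3 SD, cut at about 9.5% in these data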;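 also: cells exposed to compounds for one day before reading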
HuH7 TTR inh = HuH7 TTR transcription inhibition, counter-screen | HuH7 TTR promoter-Gaussia luciferase reporter, luminescence | AID 1117279 | shares compounds with TTR transcr act | inhibition, % at 16.7 µM | 1,100 tested, 4% active;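 active = average inhibition above the solvent-only control wells' mean plus 3 SD, cut at about 15% in these data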;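 also: inhibitors lower well luminescence so higher value means more inhibition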
TTR up confirm = confirmation of human transthyretin transcription activators; SHSY5Y TTR promoter Gaussia luciferase, luminescence; 100% = purified Lucia enzyme wells, no cells; AID 1117280; activation, % at 16.7 µM; shares compounds with TTR transcr act; 1,100 tested, under 10 active;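 active = mean activation above a set limit taken from the earlier primary screen, cut at about 11% in these data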
Hits are given with their value. The entries come from a sample that favours hits as a whole.

For CCOC(=O)C1=CCN(S(=O)(=O)c2ccccc2F)C1c1cccc(F)c1 (configuration not stated) the results were TTR transcr act inactive.
`CC(C)c1ccc(OCC(=O)Nc2ccncc2)cc1` gave TTR transcr act inactive.
Screening COC(=O)c1ccc(NC(=O)CCN2CCCCC2)cc1 returned TTR transcr act 10, HuH7 TTR inh inactive and TTR up confirm inactive.
For COc1ccc(S(=O)(=O)NCc2cccnc2)c(Cl)c1Cl the results were TTR transcr act inactive.
Screening C[C@H](CO)N1C[C@H](C)[C@H](CN(C)C(=O)C2CC2)OCc2cnnn2CCCC1=O returned TTR transcr act inactive.
`Cc1cnc(NC(=O)CCCc2nc3ccccc3s2)s1` gave TTR transcr act 12.6, HuH7 TTR inh 15.9 and TTR up confirm inactive.
For O=C(Nc1cc(C(F)(F)F)ccc1Cl)c1cccnc1 the results were TTR transcr act inactive.
For COc1ccc(/C=N/N2CCOCC2)cc1Cn1nc(C)c([N+](=O)[O-])c1C the results were TTR transcr act inactive.
For O=C(CCn1c(=O)oc2ccccc21)Nc1ccc(N2CCOCC2)cc1 the results were TTR transcr act inactive.
O=C(N/N=C/C=C/c1ccccc1)c1cc(C2CC2)[nH]n1 was read as TTR transcr act inactive.
`COc1ccccc1Oc1ccc(NC(=O)Cc2ccccc2)cc1` gave TTR transcr act inactive.
Screening O=C(NC(=S)N1CCOCC1)C12CCC3CC(CC(C3)C1)C2 returned TTR transcr act inactive.
O=[N+]([O-])c1cccc(-c2nc(-c3ccccn3)no2)c1 was read as TTR transcr act inactive.
For CCOC(=O)c1[nH]c2ccc(F)cc2c1NC(=O)Nc1ccccc1OC the results were TTR transcr act 14.9, HuH7 TTR inh inactive and TTR up confirm inactive.
Screening COC(=O)[C@@]1(Cc2ccccc2)[C@H]2C(=O)N(C)C(=O)[C@H]2[C@H]2CN=C(SC)N21 returned TTR transcr act inactive.
COc1ccc(/C(O)=C2/C(=O)C(=O)N(CCCN3CCOCC3)C2c2ccc(N(C)C)cc2)cc1 (configuration not stated) was read as TTR transcr act inactive.
`O=C(NC(=S)Nc1ccccc1N1CCOCC1)c1ccc(Br)cc1` gave TTR transcr act inactive.
C#CCOCCOCCOCCNc1nc(N2CCOCC2)nc(N2CCN(C(=O)[C@H](CCCCN)n3cc([C@@H](N)CO)nn3)CC2)n1 was read as TTR transcr act inactive.
COc1ccc(/C=C/C(=O)Nc2ccc(OC)cc2[N+](=O)[O-])cc1 was read as TTR transcr act 13, HuH7 TTR inh inactive and TTR up confirm inactive.
Screening Cc1cc(C)n(CCOc2ccc(Br)cc2)n1 returned TTR transcr act 10, HuH7 TTR inh inactive and TTR up confirm inactive.
Screening CCOc1cc(CNCCCN2CCOCC2)ccc1OCC(=O)NC(C)(C)C returned TTR transcr act inactive.
`O=C(COc1ccc(-n2cnnn2)cc1)Nc1ccc(F)cc1` gave TTR transcr act inactive.
For Cc1ccc(C(=O)N2CCCC(N3CCN(c4cccc(C(F)(F)F)c4)CC3)C2)s1 (configuration not stated) the results were TTR transcr act inactive.
Screening CN1C(=O)C(=O)/C(=C(/O)c2ccc(Br)cc2)C1c1ccc(F)cc1 (configuration not stated) returned TTR transcr act inactive.
Screening COC(=O)[C@]12C[C@H](CC(=O)N3CCCC3)C(=O)N(Cc3cccc4ccccc34)C1=C[C@H](COCc1ccccc1)O[C@@H]2C returned TTR transcr act inactive.
For Fc1cccc(F)c1-c1nc2c(s1)CCc1onc(-c3ccc(Br)cc3)c1-2 the results were TTR transcr act inactive.
COCCCNC(=O)c1cccs1 was read as TTR transcr act 16, HuH7 TTR inh inactive and TTR up confirm inactive.
`O=C(O[C@H]1CC[C@@]23CCCN2C(=O)CCC[C@H]3C1)N1CCOCC1` gave TTR transcr act inactive.
Screening COc1cccc(NC(=O)CN(C)C(=O)c2c(-c3c(F)cccc3Cl)noc2C)c1 returned TTR transcr act inactive.
For CCCCC(c1nc2ccccc2[nH]1)n1c(=O)c(-c2ccccc2)nc2cc(C)c(C)cc21 (configuration not stated) the results were TTR transcr act inactive.
Screening Cc1cccc(OCC(=O)OCC(=O)c2c(N)n(C)c(=O)n(C)c2=O)c1 returned TTR transcr act 11, HuH7 TTR inh inactive and TTR up confirm inactive.
`COc1ccc(CNC(=O)N2[C@H]3CC[C@@H]2C=C(c2ccc(F)cc2OCc2ccccc2)C3)cc1OC` gave TTR transcr act inactive.
O=C(CCl)NN1C(=O)NC(c2ccccc2)(c2ccccc2)C1=O was read as TTR transcr act inactive.
C[C@H]1[C@@H](OC(=O)Nc2ccccc2F)CC[C@@]23CCCN2C(=O)CCC[C@@H]13 was read as TTR transcr act inactive.
COc1ccc(OC)c(CNS(=O)(=O)c2ccccc2Br)c1 was read as TTR transcr act inactive.
For Cc1sc2ncnc(Nc3ccccc3)c2c1C the results were TTR transcr act 15.1, HuH7 TTR inh inactive and TTR up confirm inactive.
For Cn1c(NC(=O)Cc2cccs2)cc(=O)n(C)c1=O the results were TTR transcr act inactive.
Screening Cc1cc(C(=O)N/N=C/C=C/c2ccccc2)n[nH]1 returned TTR transcr act inactive.
Cc1cccc(N(C)c2ncnc3onc(-c4ccc(F)cc4)c23)c1C was read as TTR transcr act 13.0, HuH7 TTR inh 25.3 and TTR up confirm inactive.
`COc1cccc(C2C(C#N)=C(N)Oc3cc(C)n(Cc4ccccn4)c(=O)c32)c1OC` (configuration not stated) gave TTR transcr act inactive.
O=C(c1cccc(Br)c1)N1CCN(C(=O)N2CCOCC2)CC1 was read as TTR transcr act inactive.
For O=C(CN1CCCCC1)NC(=O)NC1CCCCC1 the results were TTR transcr act inactive.
COc1ccc(CCNC(=O)Cn2cnc3c(nnn3Cc3ccccc3F)c2=O)cc1OC was read as TTR transcr act 22, HuH7 TTR inh inactive and TTR up confirm inactive.
`COc1ccc(C(C)=O)cc1CSc1nnc2c(Cl)cc(Cl)cn12` gave TTR transcr act inactive.
For COCC(=O)Nc1nnc(-c2cccs2)s1 the results were TTR transcr act inactive.
Screening CCOC(=O)c1sc(NC(=O)c2ccc(S(=O)(=O)N3CCOCC3)cc2)nc1-c1ccccc1 returned TTR transcr act inactive.
Screening Cc1nc2ccccn2c1P(=O)(c1ccccc1)c1ccccc1 returned TTR transcr act inactive.
CC1=C(C(=O)OCc2ccccc2)C(c2ccccc2Cl)NC(=O)N1C (configuration not stated) was read as TTR transcr act inactive.
O=C1CSCC(=O)N1c1ccccc1 was read as TTR transcr act 34, HuH7 TTR inh inactive and TTR up confirm inactive.
`Cc1ccc(Cc2c(-c3cccc(Cl)c3)nc3cc(C)c(Br)c(C)n23)cc1` gave TTR transcr act inactive.
CC12CCC(C(=O)CC1=O)C2(C)C (configuration not stated) was read as TTR transcr act inactive.
